Laboratory results as given in PubChem BioAssay AID1159580 (chemical genetic matrix, 2015).
Several values for one entry are separate records, joined by “and”; a condition that tells them apart may be missing. Identical values can stand only once. The whole screen tested about 5,500 compounds, of which about 2,000 (36%) were called active. About 18% were inconclusive and are not listed. Cut-off read from the data, not from the text of the source: active = normalized growth mostly below about 0.91 (no sharp cut-off); inconclusive = no clear call, values can overlap the other calls; inactive = mostly above about 0.92. This is one part of the list.

Assay: chemical genetic growth profiling, strain panel (AID 1159580);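 note: tested at 20 µM; growth read once vehicle control cultures reached saturation at 30 °C; 1 = growth at the plate median or of vehicle wells; lower values mean less growth of the strain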
Settings: S. cerevisiae deletion strains, growth OD

Measured: normalized growth

CC1=CC(=O)c2ccccc2C1=O
active: locus YAL013W, strain DEP1, stronger effect = lower value 0.0548 | locus YAL026C, strain drs2, stronger effect = lower value 0.903 | locus YBR009C, strain hhf1, stronger effect = lower value 0.757 | locus YBR021W, strain FUR4, stronger effect = lower value 0.0857 | locus YBR229C, strain ROT2, stronger effect = lower value 0.076 | locus YCL011C, strain gbp2, stronger effect = lower value 0.864 | locus YCL029C, strain bik1, stronger effect = lower value 0.0624 | locus YDL035C, strain GPR1, stronger effect = lower value 0.0512 | locus YDL074C, strain BRE1, stronger effect = lower value 0.108 | locus YDL101C, strain DUN1, stronger effect = lower value 0.0567 | locus YDL134C, strain PPH21, stronger effect = lower value 0.046 | locus YDL185W, strain tfp1, stronger effect = lower value 0.0717 | locus YDL192W, strain arf1, stronger effect = lower value 0.0585 | locus YDR101C, strain arx1, stronger effect = lower value 0.0639 | locus YDR150W, strain NUM1, stronger effect = lower value 0.0617 | locus YDR162C, strain NBP2, stronger effect = lower value 0.054 | locus YDR195W, strain ref2 1.3 [resistant] | locus YDR318W, strain mcm21, stronger effect = lower value 0.0603 | locus YDR388W, stronger effect = lower value 0.0538 | locus YDR392W, strain spt3, stronger effect = lower value 0.539 | locus YDR502C, strain sam2, stronger effect = lower value 0.059 | locus YEL061C, strain CIN8, stronger effect = lower value 0.0492 | locus YER110C, stronger effect = lower value 0.0711 | locus YER155C, strain BEM2, stronger effect = lower value 0.076 | locus YER167W, strain BCK2, stronger effect = lower value 0.0494 | locus YGL078C, strain dbp3, stronger effect = lower value 0.294 | locus YGL086W, strain mad1, stronger effect = lower value 0.0543 | locus YGL240W, strain doc1, stronger effect = lower value 0.871 | locus YGL248W, strain PDE1, stronger effect = lower value 0.0439 | locus YGL253W, strain hxk2, stronger effect = lower value 0.887 | locus YGR078C, strain PAC10, stronger effect = lower value 0.0487 | locus YGR135W, strain pre9, stronger effect = lower value 0.0619 | locus YGR229C, strain SMI1, stronger effect = lower value 0.0566 | locus YGR252W, strain gcn5, stronger effect = lower value 0.168 | locus YHR013C, strain ard1, stronger effect = lower value 1.17 [resistant] | locus YHR030C, strain SLT2, stronger effect = lower value 0.0463 and 0.306 | locus YHR079C, strain IRE1 (second series), stronger effect = lower value 0.0572 | locus YHR079C, strain IRE1, stronger effect = lower value 0.291 | locus YHR094C, strain hxt1, stronger effect = lower value 0.0585 | locus YHR129C, strain ARP1, stronger effect = lower value 0.058 | locus YHR142W, strain chs7, stronger effect = lower value 0.838 | locus YHR200W, strain rpn10, stronger effect = lower value 0.0601 | locus YIL066C, strain RNR3, stronger effect = lower value 0.0506 | locus YIL073C, strain SPO22, stronger effect = lower value 0.117 | locus YIL125W, strain kgd1, stronger effect = lower value 0.419 | locus YIR030C, strain dcg1, stronger effect = lower value 0.0593 | locus YJL095W, strain BCK1, stronger effect = lower value 0.0528 and 0.292 | locus YJL134W, strain LCB3, stronger effect = lower value 0.0458 | locus YJL166W, strain qcr8, stronger effect = lower value 0.639 | locus YJL168C, strain set2, stronger effect = lower value 0.0804 | locus YJL187C, strain SWE1 (second series), stronger effect = lower value 0.0592 | locus YJR043C, strain POL32, stronger effect = lower value 0.0645 | locus YJR066W, strain TOR1, stronger effect = lower value 0.368
inactive: locus YAL021C, strain ccr4, stronger effect = lower value 1.02 | locus YAL030W, strain snc1, stronger effect = lower value 1.02 | locus YBL061C, strain skt5, stronger effect = lower value 1.03 | locus YBR023C, strain chs3, stronger effect = lower value 0.999 | locus YBR171W, strain sec66, stronger effect = lower value 1.03 | locus YBR231C, strain swc5, stronger effect = lower value 0.955 | locus YBR279W, strain paf1, stronger effect = lower value 0.971 | locus YCL016C, strain dcc1, stronger effect = lower value 0.933 | locus YCL061C, strain MRC1, stronger effect = lower value 0.932 | locus YCL069W, strain vba3, stronger effect = lower value 0.967 | locus YCR088W, strain abp1, stronger effect = lower value 1.03 | locus YDL005C, strain med2, stronger effect = lower value 1.03 | locus YDL040C, strain nat1, stronger effect = lower value 1.03 | locus YDR001C, strain nth1, stronger effect = lower value 1.04 | locus YDR069C, strain doa4, stronger effect = lower value 1.03 | locus YDR137W, strain rgp1, stronger effect = lower value 0.916 | locus YDR159W, strain sac3, stronger effect = lower value 0.983 | locus YDR297W, strain sur2, stronger effect = lower value 0.988 | locus YDR334W, strain swr1, stronger effect = lower value 1.01 | locus YDR335W, strain msn5, stronger effect = lower value 1.01 | locus YEL003W, strain gim4, stronger effect = lower value 0.938 | locus YEL037C, strain rad23, stronger effect = lower value 0.994 | locus YEL061C, strain CIN8 (second series), stronger effect = lower value 1.02 | locus YER015W, strain faa2, stronger effect = lower value 0.971 | locus YER016W, strain bim1, stronger effect = lower value 1.02 | locus YER111C, strain swi4, stronger effect = lower value 1.02 | locus YER155C, strain BEM2 (second series), stronger effect = lower value 0.993 | locus YFR010W, strain ubp6, stronger effect = lower value 0.989 | locus YGL167C, strain pmr1, stronger effect = lower value 1.04 | locus YGL173C, strain kem1, stronger effect = lower value 0.987 | locus YGL227W, strain vid30, stronger effect = lower value 0.974 | locus YHR027C, strain rpn1, stronger effect = lower value 0.997 | locus YJL092W, strain hpr5, stronger effect = lower value 1.02 | locus YJL095W, strain BCK1 (second series), stronger effect = lower value 1.02 | locus YJL115W, strain asf1, stronger effect = lower value 1.03 | locus YJL129C, strain trk1, stronger effect = lower value 1.02 | locus YJL154C, strain vps35, stronger effect = lower value 1.03 | locus YJL164C, strain tpk1, stronger effect = lower value 0.934
